Test results as given in PubChem BioAssay (NCI).
This is part of a sample that, as a whole, favours compounds with a hit. Of some 79,000 tested, about 15% had one in any assay. Active and inactive are the calls of the source. Cut-off read from the data, not from the text of the source: active = growth inhibition above about 70%; inactive = the rest.

Assays:
[1] = NCI Yeast Anticancer Drug Screen. Data for the rad52 strain (AID 147);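 note: 0% = growth of vehicle-treated control cultures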; conditions: S. cerevisiae rad52 mutant growth inhibition, active compounds read high
Outline: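 Measured: yeast growth inhibition. System: strain with a defined DNA damage repair alteration. Reference: vehicle-treated control cultures.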

[2] = NCI Yeast Anticancer Drug Screen. Data for the wt1 strain (AID 149);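 note: 0% = growth of vehicle-treated wt1 cultures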; conditions: S. cerevisiae wt1 strain (SPY 50644) growth inhibition, active compounds read high
Outline: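 Compounds are added to wt1 yeast cultures. Growth is then measured. Inhibition is expressed relative to vehicle-treated controls.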

[3] = NCI Yeast Anticancer Drug Screen. Data for the rad50 strain (AID 155);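 note: 0% = growth of vehicle-only cultures of the same strain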; conditions: S. cerevisiae rad50 strain growth inhibition, active compounds read high
Outline: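 Inhibition values express reduced yeast growth in compound-treated cultures relative to vehicle-treated controls.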

[4] = NCI Yeast Anticancer Drug Screen. Data for the mec2-1 strain (AID 157); conditions: S. cerevisiae mec2-1 strain, active compounds read high
Outline: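 Test agents were screened against the mec2-1 yeast strain, with defined DNA repair or cell cycle alteration. Growth was scored as inhibition against vehicle-only controls.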

[5] = NCI Yeast Anticancer Drug Screen. Data for the rad14 strain (AID 159);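 note: 0% = growth of vehicle-treated control cultures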; conditions: S. cerevisiae rad14 strain growth inhibition, active compounds read high
Outline: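 A mutant yeast strain defective in DNA damage repair is treated with compound; inhibition of its growth is scored against untreated, vehicle-exposed cultures.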

[6] = NCI Yeast Anticancer Drug Screen. Data for the sgs1 mgt1 strain (AID 161);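 note: 0% = growth of cultures given vehicle only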; conditions: S. cerevisiae sgs1 mgt1 strain, active compounds read high
Outline: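 Inhibition of yeast growth, normalised to vehicle-treated controls, is reported for a strain bearing genetic alterations in DNA damage repair.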

[7] = NCI Yeast Anticancer Drug Screen. Data for the CLN2oe strain (AID 163);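 note: 0% = growth of vehicle-only control cultures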; conditions: S. cerevisiae CLN2oe strain, active compounds read high
Outline: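 Here, growth inhibition in a cell-cycle-altered yeast strain after compound exposure was quantified against vehicle control growth.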

[8] = NCI Yeast Anticancer Drug Screen. Data for the cln2 rad14 strain (AID 165);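 note: 0% = growth equal to vehicle treated cultures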; conditions: S. cerevisiae cln2 rad14 strain, active compounds read high
Outline: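 Growth of compound-exposed yeast (cln2 rad14 genotype) measured and expressed as inhibition relative to vehicle.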

[9] = NCI Yeast Anticancer Drug Screen. Data for the bub3 strain (AID 167); conditions: S. cerevisiae bub3 mutant strain, active compounds read high
Outline: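 Steps: expose the mutant yeast strain to compound; grow alongside vehicle-treated cultures; measure growth; express inhibition against the vehicle cultures.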

[10] = NCI Yeast Anticancer Drug Screen. Data for the wt2 strain (AID 169);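 note: 0% = growth of vehicle-treated yeast cultures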; conditions: S. cerevisiae wt2 strain growth inhibition, active compounds read high
Outline: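 Genetically defined yeast strains from a DNA-repair/cell-cycle panel were used. Compound-exposed yeast growth was measured, and the inhibition was calculated relative to vehicle treatment.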

[11] = NCI Yeast Anticancer Drug Screen. Data for the mlh1 strain (AID 171);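 note: 0% = growth of vehicle-treated control cultures of the same strain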; conditions: S. cerevisiae mlh1 strain growth inhibition, active compounds read high
Outline: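 Here the genetically defined yeast mutant is grown with each compound, and the extent to which its growth falls below that of vehicle-exposed cells is reported.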

[12] = NCI Yeast Anticancer Drug Screen. Data for the sgs1 strain (AID 173);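 note: 0% = growth of vehicle-only control cultures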; conditions: S. cerevisiae sgs1 mutant, active compounds read high
Outline: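 Relative growth inhibition, referenced to vehicle, was determined in a yeast strain with a defined alteration affecting DNA damage repair or cell cycle control after compound exposure.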

[13] = NCI Yeast Anticancer Drug Screen. Data for the mlh1 rad18 strain (AID 175); conditions: S. cerevisiae mlh1 rad18 strain growth inhibition, active compounds read high
Outline: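 In this whole-cell yeast screen, a strain with altered DNA damage repair is challenged with compound, and its growth is measured against matched vehicle-treated controls.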

[14] = NCI Yeast Anticancer Drug Screen. Data for the rad18 strain (AID 177); conditions: S. cerevisiae rad18 mutant growth inhibition, active compounds read high
Outline: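 Screen uses a yeast strain with a defined lesion in DNA damage repair; compound effect is read as loss of growth compared to untreated vehicle cultures.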

[15] = NCI Yeast Anticancer Drug Screen. Data for the rad50EPP+ strain (AID 151);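 note: 0% = growth of vehicle-treated control cultures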; conditions: S. cerevisiae rad50 mutant strain, active compounds read high
Outline: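 One strain with a rad50 alteration (rad50EPP+) was compound-treated, its growth then compared to that of vehicle controls.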

[16] = at 5.0 µM (retest, dose inferred, filed as 0.5)
[17] = at 50.0 µM (retest, dose inferred, filed as 5.0)

Measured: growth inhibition

Nc1ccc(CCl)cc1Cc1c(O)ccc2ccccc12
inactive: [1]; at 1.2 µM 0% | [1]; at 3.7 µM 3% | [1]; at 11.0 µM 9% | [1]; at 33.0 µM 19% | [1]; at 100.0 µM 36% | [2]; at 1.2 µM -1% | [2]; at 3.7 µM 6% | [2]; at 11.0 µM 12% | [2]; at 33.0 µM 19% | [2]; at 100.0 µM 30% | [3]; at 1.2 µM 1% | [3]; at 3.7 µM 4% | [3]; [16] 6% | [3]; at 11.0 µM 8% | [3]; at 33.0 µM 13% | [3]; [17] 41% | [3]; at 50.0 µM 51.4% | [3]; at 100.0 µM 27% | [4]; at 1.2 µM 1% | [4]; at 3.7 µM 0% | [4]; [16] -6% | [4]; at 11.0 µM 6% | [4]; at 33.0 µM 13% | [4]; at 50.0 µM 37.2% | [4]; at 100.0 µM 33% | [5]; at 1.2 µM 1% | [5]; at 3.7 µM 3% | [5]; at 11.0 µM 8% | [5]; at 33.0 µM 16% | [5]; at 100.0 µM 29% | [6]; [16] 2% | [6]; [17] 64% | [7]; at 1.2 µM -3% | [7]; at 3.7 µM -7% | [7]; at 11.0 µM 3% | [7]; at 33.0 µM -1% | [7]; at 100.0 µM 34% | [8]; [16] 6% | [8]; [17] 61% | [8]; at 50.0 µM 29.3% | [9]; at 1.2 µM -4% | [9]; at 3.7 µM -2% | [9]; [16] 3% | [9]; at 11.0 µM 0% | [9]; at 33.0 µM 1% | [9]; [17] 43% | [9]; at 50.0 µM 55% | [9]; at 100.0 µM 27% | [10]; at 1.2 µM 1% | [10]; at 3.7 µM 6% | [10]; at 11.0 µM 16% | [10]; at 33.0 µM 23% | [10]; at 100.0 µM 32% | [11]; at 1.2 µM 1% | [11]; at 3.7 µM 2% | [11]; at 11.0 µM 5% | [11]; at 33.0 µM 8% | [11]; at 100.0 µM 31% | [12]; at 1.2 µM 1% | [12]; at 3.7 µM 1% | [12]; at 11.0 µM 10% | [12]; at 33.0 µM 21% | [12]; at 100.0 µM 38% | [13]; [16] 0% | [13]; [17] 61% | [13]; at 50.0 µM 66.7% | [14]; at 1.2 µM 1% | [14]; at 3.7 µM 1% | [14]; at 11.0 µM 7% | [14]; at 33.0 µM 16% | [14]; at 100.0 µM 33%
active: [4]; [17] 84% | [6]; at 50.0 µM 70.3%

CN(C)CC1CCCc2ccccc2C1=O (stereo not drawn)
inactive: [1]; at 1.2 µM -43% | [1]; at 3.7 µM -39% | [1]; at 11.0 µM -41% | [1]; at 33.0 µM 2% | [2]; at 1.2 µM 1% | [2]; at 3.7 µM -11% | [2]; at 11.0 µM -1% | [2]; at 33.0 µM 9% | [2]; at 100.0 µM 53% | [15]; at 1.2 µM 6% | [15]; at 3.7 µM -4% | [15]; at 11.0 µM 26% | [3]; at 1.2 µM -5% | [3]; at 3.7 µM -2% | [3]; [16] -14% | [3]; at 11.0 µM 5% | [3]; at 33.0 µM 41% | [3]; [17] 40% | [3]; at 50.0 µM 66.2% | [4]; at 1.2 µM -4% | [4]; at 3.7 µM -12% | [4]; [16] -11% | [4]; at 11.0 µM -7% | [4]; at 33.0 µM 20% | [4]; [17] -2% | [4]; at 50.0 µM 23.4% | [6]; [16] -1% | [6]; [17] 22% | [6]; at 50.0 µM 50.3% | [7]; at 1.2 µM -7% | [7]; at 3.7 µM 1% | [7]; at 11.0 µM 22% | [7]; at 33.0 µM 14% | [9]; at 1.2 µM 24% | [9]; at 3.7 µM 23% | [9]; [16] -25% | [9]; at 11.0 µM 19% | [9]; at 33.0 µM 28% | [9]; [17] 40% | [9]; at 50.0 µM 32.3% | [10]; at 1.2 µM -32% | [10]; at 3.7 µM -31% | [10]; at 11.0 µM -36% | [10]; at 33.0 µM -1% | [11]; at 1.2 µM 23% | [11]; at 3.7 µM 28% | [11]; at 11.0 µM 29% | [13]; [16] 13% | [13]; [17] 66% | [14]; at 1.2 µM -14% | [14]; at 3.7 µM 7% | [14]; at 11.0 µM 2% | [14]; at 33.0 µM 38%
active: [1]; at 100.0 µM 76% | [15]; at 33.0 µM 76% | [15]; at 100.0 µM 97% | [3]; at 100.0 µM 91% | [4]; at 100.0 µM 85% | [7]; at 100.0 µM 89% | [9]; at 100.0 µM 95% | [10]; at 100.0 µM 76% | [11]; at 33.0 µM 76% | [11]; at 100.0 µM 95% | [13]; at 50.0 µM 70.2% | [14]; at 100.0 µM 85%

O=Cc1coc2ccccc2c1=O
active: [15]; at 100.0 µM 91% | [4]; [17] 70%
inactive: [1]; at 1.2 µM -9% | [1]; at 3.7 µM 3% | [1]; at 11.0 µM 11% | [1]; at 33.0 µM 22% | [1]; at 100.0 µM 48% | [2]; at 1.2 µM 10% | [2]; at 3.7 µM 19% | [2]; at 11.0 µM 18% | [2]; at 33.0 µM 22% | [2]; at 100.0 µM 42% | [15]; at 1.2 µM 2% | [15]; at 3.7 µM 11% | [15]; at 11.0 µM 28% | [15]; at 33.0 µM 66% | [3]; at 1.2 µM -23% | [3]; at 3.7 µM 10% | [3]; [16] 12% | [3]; at 11.0 µM 17% | [3]; at 33.0 µM 24% | [3]; [17] 26% | [3]; at 50.0 µM 20.4% | [3]; at 100.0 µM 57% | [4]; at 1.2 µM -7% | [4]; at 3.7 µM 12% | [4]; [16] -15% | [4]; at 11.0 µM 18% | [4]; at 33.0 µM 18% | [4]; at 50.0 µM 35.2%
